CYP2C19 inhib: blockers of cytochrome P450 2C19 activity – biochemical, luminescence, ADME assay, primary screen; hit rate 21% among 96,000; CYP2C19 Supersomes, luciferin-H EGE luminescence, 30 min; inhibition, % at 5 µM; P33261;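 active = CYP2C19 inhibition above a set limit at 5 µM in the primary screen, cut at about 50% in these data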;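 also: plate controls were negative control wells for no effect and 2.5 mM tranylcypromine positive control for full effect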
Target sequence (P33261 whole entry, looked up): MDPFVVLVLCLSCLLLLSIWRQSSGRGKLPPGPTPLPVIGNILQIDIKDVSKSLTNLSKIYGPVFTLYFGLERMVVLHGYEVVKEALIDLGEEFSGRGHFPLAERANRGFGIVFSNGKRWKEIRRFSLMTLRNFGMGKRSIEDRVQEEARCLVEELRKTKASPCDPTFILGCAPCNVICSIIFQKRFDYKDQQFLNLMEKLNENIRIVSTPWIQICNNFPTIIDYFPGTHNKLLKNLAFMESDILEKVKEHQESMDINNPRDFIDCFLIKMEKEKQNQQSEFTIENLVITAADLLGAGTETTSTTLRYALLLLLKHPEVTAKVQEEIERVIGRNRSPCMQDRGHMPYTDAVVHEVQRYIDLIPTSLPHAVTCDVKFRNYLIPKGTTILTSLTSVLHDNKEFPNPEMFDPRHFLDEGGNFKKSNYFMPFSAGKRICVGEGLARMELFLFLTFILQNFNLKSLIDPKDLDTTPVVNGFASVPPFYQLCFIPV
PostGolgi ctrl: growth inhibition of yeast control strain, primary screen, counter-screen for post-Golgi transport modulator project | efflux-deficient yeast background strain, growth absorbance A615, 16 h | inhibition, % at 10 µM | hit rate 5% among 98,000 | AID 738, 2007
PostGolgi yeast: phenotypic screen on post-Golgi transport, primary screen | AID 739, 2007 | post-Golgi transport phenotypic cell assay | hit rate 0.9% among 98,000 | inhibition, % at 10 µM;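 also: yeast cells grown in 1536-well plates; yeast grown about 18 h at 30C before absorbance read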
CYP2C19 activ: human CYP2C19 activators, primary screen, biochemical, luminescence; Cytochrome P450 2C19 (Homo sapiens), P33261; 96,000 tested, under 10 active; recombinant CYP2C19, luciferin-H EGE luminescence; active compounds read high; 0 = fully inhibited enzyme, 1 = untreated enzyme; activation factor at 5 µM;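 active = activation factor of at least 2 at 5 µM in the primary screen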;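 also: 0 = wells with 2.5 mM tranylcypromine and 1 = vehicle-only wells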
CYP2C9 act: human CYP2C9 activators, primary screen, biochemical, luminescence; recombinant CYP2C9, luciferin-H conversion; active compounds read high; factor 1 = untreated enzyme, 0 = blocked; activation factor at 5 µM; hit rate 1.4% among 96,000;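 active = activation factor of 2 or more for CYP2C9 at a 5 µM dose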;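 also: 0 = sulfaphenazole-blocked wells and 1 = vehicle-only wells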
CYP2C9 inhib: blockers of cytochrome P450 2C9 activity – biochemical, luminescence, ADME assay, primary screen. inhibition, % at 5 µM. P11712. AID 777, 2007. CYP2C9 Supersomes, luciferin-H conversion. hit rate 20% among 96,000;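 active = blocking of liver enzyme CYP2C9 beyond about 50% at 5 µM, limit read from the data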
Numbers without * were called inactive; . = no result shown. In the library only some 32% were active in any assay of this set; here they are far more common. Rule as the data show it, unless noted: active = inhibition above about 30%; inactive = the rest.

SMILES	CYP2C19 inhib	PostGolgi ctrl	PostGolgi yeast	CYP2C19 activ	CYP2C9 act	CYP2C9 inhib
CC(=O)c1cc(C)ccc1OC(=O)c1ccco1	1.8	7.8	2.8	1	1.1	-6.8
CCc1cccc(C)c1NC(=O)C(c1ccccc1)N1CCC1=O (centres undefined)	-14.6	14.7	5.2	1.1	1.1	-8.6
CC1c2nc3ccccc3n2C(CC(=O)NCc2ccccn2)C(=O)N1Cc1ccccc1 (centres undefined)	80.4*	5.5	-27.0	0.2	0.9	7.1
COc1ccc(-n2nnnc2-c2cccnc2)cc1	55.0*	6.9	-1.9	0.4	0.8	23.7
CC(=O)n1nc(-c2ccco2)nc1N	-2.8	1.7	0.7	1	1.1	-7.1
CCOC(=O)c1ccc(NC(=O)CCc2ccc(CC)o2)cc1	19.0	-1.8	-1.8	0.8	0.4	60.1*
CCN(CC)CCCN(C(C)=O)c1nc(-c2cc(OC)ccc2OC)cs1	34.3	15.1	-3.8	0.7	0.9	6.0
COCCn1nnnc1C(c1cccc(C#N)c1)N1CCCCCC1 (centres undefined)	68.5*	4.0	-3.6	0.3	0.6	40.8
COC(=O)c1cc2n3ccccc3c(C)c(-c3ccccc3)c-2c1C(=O)OC	54.0*	4.7	0.2	0.5	0.2	81.3*
CCOC(=O)c1sc2ncn(C(CC)C(=O)OCC)c(=O)c2c1C (centres undefined)	60.0*	22.1	-9.5	0.4	0.2	83.0*
COCCCNc1ccnc2c(Cl)cccc12	21.1	-4.0	30.8*	0.8	0.9	5.2
COc1ccccc1NC(=O)NCc1ccc2c(c1)OCO2	53.6*	2.4	-0.5	0.5	1.1	-6.5
O=C(Cn1c(=O)n(Cc2ccc3c(c2)OCO3)c(=O)c2ccccc21)N1CCCc2ccccc21	.	49.9*	8.8	.	.	.
Cc1ccc(-c2nnn(CC(=O)N(CC(=O)NC(C)C)c3cnc4ccccc4c3)n2)o1	9.7	-8.5	1.8	0.9	0.7	29.2
COc1cc(NC(=O)COC(=O)c2nc3nc(C)cc(C)n3n2)cc(OC)c1	-2.6	4.0	1.6	1	0.9	9.7
O=C(NCc1ccccc1)c1ccc(CN(c2ccccn2)S(=O)(=O)c2ccccc2)cc1	0.7	12.1	1.6	1	0.6	40.3
CCN(CC)C(=O)C1CCCN(Cc2ccc(OC)c(C)c2)C1 (centres undefined)	19.1	8.3	0.9	0.8	1.1	-12.4
COC(=O)c1ccc(NC(=O)CCNS(=O)(=O)c2cccc3nonc23)cc1	72.2*	1.2	3.5	0.3	0.7	26.2
CCOC(=O)c1cccc(NC(=O)CSc2nnc(-c3ccoc3C)n2CCOC)c1	82.9*	5.7	-0.6	0.2	0.1	89.0*
COc1cc2c(cc1OC)CN(Cc1ccc(C)s1)CC2	86.4*	42.9*	-0.9	0.1	0.7	33.2
CCN1CCN(c2nc3c(c(=O)[nH]c(=O)n3C)n2CCCSc2ncccn2)CC1	-16.2	-0.7	-0.4	1.2	1.1	-13.4
CCOC(=O)c1ccc(NC(=O)CCOc2ccccc2)cc1	12.2	8.5	-4.3	0.9	0.4	55.3*
Cc1cccc(C)c1NC(=O)C1(N(Cc2ccco2)C(=O)CC2NC(=O)NC2=O)CCCC1 (centres undefined)	-1.0	-4.9	16.1	1	0.9	5.4
CC(C)CCOc1ccc(C(=O)NCCC(=O)N2CCOCC2)cc1	-3.6	10.6	9.5	1	0.9	7.2
COc1ccccc1N1CCN(C(=O)c2oc3cc(C)c(C)cc3c2C)CC1	43.9	42.3*	-4.4	0.6	0.3	73.6*
SMILES	CYP2C19 inhib	PostGolgi ctrl	PostGolgi yeast	CYP2C19 activ	CYP2C9 act	CYP2C9 inhib
CCOC(=O)c1cc2sccc2n1CC(=O)OC	49.4	11.4	3.6	0.5	0.8	23.0
COc1ccc(N(Cc2ccccc2)C(=O)CSc2nnc(Cn3nnc4ccccc43)o2)cc1	42.0	9.6	-6.7	0.6	0.3	74.0*
COCCn1c(SCCCc2ccccc2)nc2c1c(=O)[nH]c(=O)n2C	43.4	17.1	-1.6	0.6	0.4	59.3*
CCn1c(SCC(=O)Nc2cc(C)on2)nnc1-c1cccs1	83.3*	8.7	1.4	0.2	0.7	31.1
COc1ccccc1NC(=S)N1CCC(c2nc3cc(C)c(C)cc3[nH]2)CC1	22.1	-2.5	-4.2	0.8	0.8	19.8
CCc1ccc(OCC(=O)Nc2ncc3c(n2)CC(C)(C)CC3=O)cc1	5.6	4.0	19.4	0.9	1.1	-5.7
Cc1ccc2nc(NC(=O)C(NS(=O)(=O)c3cccc4nsnc34)C(C)C)sc2c1 (centres undefined)	22.7	7.9	-6.4	0.8	0.2	76.6*
COc1ccc(CC(=O)NC(=S)Nc2ccc(S(=O)(=O)NC(C)(C)C)cc2)cc1	15.6	38.0*	2.7	0.8	0.6	42.8
COCCNC(=O)C1CC(c2cccc(OC)c2)=NO1 (centres undefined)	6.6	36.5*	8.2	0.9	1.1	-11.0
Cc1ccc(N(CC(=O)Nc2cc(Cl)ccc2Oc2ccccc2)S(C)(=O)=O)cc1C	99.2*	11.4	-3.4	0	0	97.8*
O=c1c(=O)n(O)c2ccccc2n1O	-13.7	-1.5	1.4	1.1	1.1	-14.1
CCOC(=O)c1ccc(NC(=O)CCc2nc(-c3ccccc3Cl)no2)cc1	24.7	17.3	-2.9	0.8	0	95.6*
Cn1cc(/C(Cc2ccccc2)=N\O)c2ccccc21	58.6*	2.9	-8.0	0.4	0.9	10.5
COc1cc2c(C(=O)N3CCN(c4ccccc4C)CC3)c(C)oc2cc1Br	59.7*	57.4*	-3.1	0.4	0.3	71.8*
CCOC(=O)N1CCN(C(=O)CNCc2cccs2)CC1	19.2	-1.0	-26.2	0.8	0.9	11.3
O=C(Nc1cccc(-c2nnc(-c3ccccc3)o2)c1)c1ccc(Br)o1	33.4	37.6*	-6.0	0.7	0.3	69.2*
COCCSc1ccccc1C(=O)Nc1nncs1	0.5	9.3	-4.8	1	1	-2.5
Cc1ccc(C(=O)Nc2cnc3ccccn3c2=O)cc1	18.4	7.1	-3.4	0.8	0.8	21.9
CCC(=O)NC(=S)Nc1ccc(S(=O)(=O)NC(C)C)cc1	11.1	10.9	-0.2	0.9	0.8	15.4
N#C/C(=C\Nc1ccc2c(c1)OCCO2)c1nc2ccccc2[nH]1	23.5	26.3	9.6	0.8	1	-0.5

Bioassay records from PubChem.
